The target in assay [1] is Androgen receptor (Homo sapiens) (UniProt P10275). The experiment in a line: ATG_AR_TRANS: Attagene TRANS-FACTORIAL HepG2 Assay for human Androgen Receptor (AR) (AID 2282973). As to conditions: HepG2 Attagene TRANS-FACTORIAL AR reporter transcription. The procedure, abridged: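 Readout is reporter transcript abundance, quantified by fluorescent RT-PCR products separated on capillary electrophoresis. Human HepG2 liver cells carried transiently transfected NR-Gal4 chimera plus GAL4-UAS reporter constructs and were dosed for 24 h; activity scored upward versus DMSO.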
Androgen receptor (Homo sapiens), sequence (P10275 whole entry, looked up, the tested form may be a part): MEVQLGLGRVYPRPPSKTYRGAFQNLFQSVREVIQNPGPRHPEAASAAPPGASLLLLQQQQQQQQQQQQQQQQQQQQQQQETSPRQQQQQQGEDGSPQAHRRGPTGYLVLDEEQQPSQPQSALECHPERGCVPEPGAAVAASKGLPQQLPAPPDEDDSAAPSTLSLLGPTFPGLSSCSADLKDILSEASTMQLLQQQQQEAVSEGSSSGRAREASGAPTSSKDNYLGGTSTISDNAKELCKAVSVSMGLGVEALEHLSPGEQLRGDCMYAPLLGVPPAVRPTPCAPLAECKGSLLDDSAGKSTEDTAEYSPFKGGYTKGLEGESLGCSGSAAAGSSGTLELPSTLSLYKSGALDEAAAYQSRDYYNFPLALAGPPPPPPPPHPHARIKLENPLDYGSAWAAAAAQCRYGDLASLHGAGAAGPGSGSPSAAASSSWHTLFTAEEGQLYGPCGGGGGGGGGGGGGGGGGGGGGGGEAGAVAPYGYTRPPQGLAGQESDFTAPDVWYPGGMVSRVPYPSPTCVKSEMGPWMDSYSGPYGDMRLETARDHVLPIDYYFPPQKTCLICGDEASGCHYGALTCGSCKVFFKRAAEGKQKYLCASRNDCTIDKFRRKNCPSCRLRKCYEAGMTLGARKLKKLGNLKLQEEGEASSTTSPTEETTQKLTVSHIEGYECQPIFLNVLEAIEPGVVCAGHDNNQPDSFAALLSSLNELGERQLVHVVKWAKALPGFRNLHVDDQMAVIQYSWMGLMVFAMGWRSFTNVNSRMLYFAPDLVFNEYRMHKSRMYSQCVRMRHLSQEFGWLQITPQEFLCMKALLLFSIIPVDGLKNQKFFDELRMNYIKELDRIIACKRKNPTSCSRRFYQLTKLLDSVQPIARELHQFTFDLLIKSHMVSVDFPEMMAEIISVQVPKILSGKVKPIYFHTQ

Assay [2] can be described thus: Tanguay_ZF_120hpf_MUSC: Oregon State University Tanguay Lab 120 Hour Post-fertilization zebrafish Assay for Muscle Malformation (AID 2284401; active means hit-call score of the fitted dose curve at least 0.9, where 1 is the maximum; inactive means score below 0.9). The procedure, abridged: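 Dechorionated Tropical 5D wild-type zebrafish embryos exposed statically from 6 to 120 hpf at 28C, one per well, in 0.64% DMSO. Muscle malformation scored present/absent by brightfield microscopy at 120 hpf, fitted against DMSO.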

The nature of assay [3]: ATG_M_32_XSP2: Attagene TRANS-FACTORIAL Multi-Species (XSP2) HepG2 Assay for M19 Transcription Factor (Internal Marker) (AID 2283826). The essentials: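 Read-out: fluorescent reporter mRNA fragments resolved by capillary electrophoresis after RT-PCR, gain-of-signal versus DMSO baseline. Cells were human HepG2 carrying transfected multi-reporter units, exposed 24 h. Medium contained 3 nM 6-alpha-fluorotestosterone plus 1.5 nM norgestrel.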

Assay [4] addresses Norway rat Vesicular Monoamine Transporter (VMAT2), neurotransmitter transporter, Slc18a2 (gene 25549) (UniProt Q01827). The experiment in a line: NVS_TR_rVMAT2: NovaScreen (NVS) Transporter Assay for Norway rat Vesicular Monoamine Transporter (VMAT2), neurotransmitter transporter (AID 2283376).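 Further: actives lower the bound radioligand signal below the DMSO level.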 The procedure, abridged: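 Tissue: rat forebrain extract. Format: competitive radioligand binding, cell-free. Timepoint: 1 h. Readout: filter radiodetection/scintillation. Screen: 25 uM in duplicate, then concentration series for actives. Baseline: DMSO.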

Records with an inconclusive call do not appear. Active and inactive are the calls of the source. How the source made its calls, unless noted: active means hit-call score of the fitted dose curve at least 0.9, where 1 is the maximum; inconclusive means response in the unintended direction; inactive means score below 0.9.

Norway rat Vesicular Monoamine Transporter (VMAT2), neurotransmitter transporter, Slc18a2 (gene 25549), sequence (Q01827 whole entry, looked up): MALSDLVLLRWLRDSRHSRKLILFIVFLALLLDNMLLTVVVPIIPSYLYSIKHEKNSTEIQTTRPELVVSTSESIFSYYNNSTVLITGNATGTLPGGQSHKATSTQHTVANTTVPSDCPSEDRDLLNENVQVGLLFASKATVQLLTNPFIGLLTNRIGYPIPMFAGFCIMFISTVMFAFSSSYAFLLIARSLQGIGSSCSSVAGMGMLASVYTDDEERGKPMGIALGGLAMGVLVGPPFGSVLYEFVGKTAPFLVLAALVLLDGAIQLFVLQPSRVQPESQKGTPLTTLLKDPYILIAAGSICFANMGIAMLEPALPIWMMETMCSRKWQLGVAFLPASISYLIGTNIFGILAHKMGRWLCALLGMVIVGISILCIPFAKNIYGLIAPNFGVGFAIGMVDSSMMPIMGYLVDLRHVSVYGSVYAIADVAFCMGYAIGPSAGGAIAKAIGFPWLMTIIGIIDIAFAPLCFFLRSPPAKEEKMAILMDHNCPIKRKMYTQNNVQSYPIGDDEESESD

For the molecule `O=S(=O)(O)CCC(F)(F)C(F)(F)C(F)(F)C(F)(F)C(F)(F)C(F)(F)F`, the result in assay [1] and in assay [2] was inactive.

As for `COc1ccc(C(=O)c2ccccc2)c(O)c1`, the call in assay [1] and in assay [3] was inactive.

Consider `C=CC(=O)OCC(F)(F)C(F)(F)C(F)(F)C(F)(F)C(F)(F)C(F)(F)C(F)(F)C(F)F`, for which the result in assay [1] and in assay [2] was inactive.

As for `C=C(C)C(=O)OCCC(F)(F)C(F)(F)C(F)(F)C(F)(F)C(F)(C(F)(F)F)C(F)(F)F`, the molecule was classed as inactive in assay [1] and in assay [2].

As to `O=C1CCC(=O)N1`, the outcome in assay [1] and in assay [4] was inactive.

On to `C=C1C[C@H]2[C@@H]3C=C(C)C4=CC(=O)CC[C@]4(C)[C@H]3CC[C@]2(C)[C@@]1(OC(C)=O)C(C)=O`, for which the result in assay [1] and in assay [3] was inactive.

For `FC(F)(F)C(F)(F)C(F)(F)C(F)(F)C(F)(F)C(F)(F)C(F)(F)C(F)(F)F`, the outcome in assay [1] and in assay [2] was inactive.

Turning to `C[Si](C)(C)C(F)(F)C(F)(F)C(F)(F)F`, the molecule was classed as inactive in assay [1] and in assay [2].

Turning to `O=c1c(-c2ccc(O)cc2)coc2cc(O)ccc12`, the outcome in assay [1] and in assay [3] was inactive.

On to `CO[Si](C)(CCC(F)(F)C(F)(F)C(F)(F)C(F)(F)C(F)(F)C(F)(F)F)OC`, for which the call in assay [1] and in assay [2] was inactive.

Turning to `C=CCc1cc(S(=O)(=O)c2ccc(O)c(CC=C)c2)ccc1O`, the molecule was classed as inactive in assay [1] and in assay [3].

With `O=C(O)C(F)(OC(F)(F)C(F)(OC(F)(F)C(F)(F)C(F)(F)F)C(F)(F)F)C(F)(F)F` (stereo unspecified), the result in assay [1] and in assay [2] was inactive.

Regarding `CNS(=O)(=O)C(F)(F)C(F)(F)C(F)(F)C(F)(F)C(F)(F)C(F)(F)C(F)(F)C(F)(F)F`, the molecule was called inactive in assay [1] and in assay [2].

Turning to `CC1=C(C)S(=O)(=O)CCS1(=O)=O`, the result in assay [1] and in assay [4] was inactive.

In the case of `O=C(O)C=C(C(F)(F)F)C(F)(F)F`, the molecule was called inactive in assay [1] and in assay [2].

Take `O=C(O)C(F)(F)OC(F)(F)C(F)(F)OC(F)(F)C(F)(F)OC(F)(F)C(F)(F)C(F)(F)C(F)(F)F`: the call in assay [1] and in assay [2] was inactive.

Take `N=C(N)C(F)(F)C(F)(F)C(F)(F)C(F)(F)C(F)(F)C(F)(F)C(F)(F)F`: the result in assay [1] and in assay [2] was inactive.

On to `O=S(=O)(OCC(F)(F)F)C(F)(F)C(F)(F)C(F)(F)C(F)(F)F`, for which the call in assay [1] and in assay [2] was inactive.

With `O=S(=O)(O)CCC(F)(F)C(F)(F)C(F)(F)C(F)(F)C(F)(F)C(F)(F)C(F)(F)C(F)(F)F`, the molecule was called inactive in assay [1] and in assay [2].

In the case of `Cc1cnccn1`, the molecule was called inactive in assay [1] and in assay [4].

Take `O=C(O)CCC(F)(F)C(F)(F)C(F)(F)C(F)(F)C(F)(F)F`: the result in assay [1] and in assay [2] was inactive.

For `O=S(=O)(O)CCC(F)(F)C(F)(F)C(F)(F)C(F)(F)F`, the call in assay [1] and in assay [2] was inactive.

Regarding `O=C(O)C(F)(F)C(F)(F)C(F)F`, the outcome in assay [1] and in assay [2] was inactive.

For the molecule `FC(F)(F)C(F)(F)C(F)(F)CC1CO1` (stereo unspecified), the call in assay [1] and in assay [2] was inactive.

For the molecule `OCC(O)CC(F)(F)C(F)(F)C(F)(F)C(F)(F)C(F)(F)C(F)(F)C(F)(F)C(F)(F)F` (stereo unspecified), the molecule was called inactive in assay [1] and in assay [2].

Take `FC(F)=C(F)C(F)(F)C(F)(F)C(F)(F)C(F)(F)C(F)(F)C(F)(F)F`: the outcome in assay [1] and in assay [2] was inactive.

On to `C=CC(=O)OCC(F)(F)C(F)(F)C(F)(F)C(F)(F)C(F)(F)C(F)(F)C(F)(F)F`, for which the result in assay [1] and in assay [2] was inactive.

In the case of `C=CC(=O)OCCC(F)(F)C(F)(F)C(F)(F)C(F)(F)F`, the molecule was classed as inactive in assay [1] and in assay [2].

Take `NC(=O)C(F)(F)C(F)(F)C(F)(F)C(F)(F)C(N)=O`: the call in assay [1] and in assay [2] was inactive.

On to `O=c1cc(-c2ccccc2)oc2cc(O)cc(O)c12`, for which the result in assay [1] and in assay [3] was inactive.

`O=P(O)(O)CCC(F)(F)C(F)(F)C(F)(F)C(F)(F)C(F)(F)C(F)(F)F`: the call in assay [1] and in assay [2] was inactive.

As to `COC(F)(C(F)F)C(F)(F)F` (stereo unspecified), the outcome in assay [1] and in assay [2] was inactive.

As for `O=C(O)C(F)(F)C(F)(F)C(F)(F)OC(F)(F)F`, the outcome in assay [1] and in assay [2] was inactive.

As for `C=CC(F)(F)C(F)(F)C(F)(F)C(F)(F)C(F)(F)C(F)(F)C(F)(F)C(F)(F)C=C`, the molecule was classed as inactive in assay [1] and in assay [2].

Regarding `O=C(O)CCC(F)(F)C(F)(F)C(F)(F)C(F)(F)C(F)(F)C(F)(F)C(F)(F)F`, the outcome in assay [1] and in assay [2] was inactive.

Consider `CN1CCN(C)CC1`, for which the outcome in assay [1] and in assay [4] was inactive.

Take `FC(F)(F)C(F)(F)C(F)(F)C(F)(F)C(F)(F)C(F)(F)CC[Si](Cl)(Cl)Cl`: the molecule was classed as inactive in assay [1] and in assay [2].

As to `O=C(CC(=O)C(F)(F)C(F)(F)F)C(F)(F)F`, the molecule was classed as inactive in assay [1] and in assay [2].

For the origin of these results see PubChem BioAssay (EPA / NIEHS).
